This is an account of results in PubChem BioAssay AID760 (NMMLSC, 2007).

Screen size: about 190,000 compounds; about 360 (0.19%) were called active. Roughly 2% stayed inconclusive and do not appear here.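 The calls were made as follows: active = GTP binding activity at least 20 points away from 100%, either lowered or raised; inconclusive = signal likely due to the compound's own green fluorescence; inactive = the rest.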 Only a selection was taken, and actives are over-represented in it overall.

In this experiment the target is Ras-related protein Rab-2A (Canis lupus familiaris) (UniProt P61105). The experiment is described as follows: modulators of GTP binding to Rab2A wildtype, primary screen, biochemical, dog, bead-based flow cytometry, multiplex (AID 760).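 Also: 0% = beads with excess unlabeled GTP and 100% = no-compound control corrected for plate trend.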 Conditions: GST-Rab2 wt beads, Bodipy-GTP binding, at 10 µM.
In the case of `Cc1ccc(CN2CCC(N3CCC(C(=O)NCC4CCCO4)CC3)CC2)o1` (configuration not stated), the GTP binding activity was 97% (inactive). Under `Cn1cc(-c2ccccc2)cc(C#N)c1=O` stands 98% (inactive); under `CCCCOc1ccc(N(CC(=O)NC(C)C)C(=O)CCC(=O)Nc2ccccn2)cc1`, 97% (inactive).

Consider `Cc1nc(N2CCCCC2)sc1C=O`, for which the GTP binding activity is 105% (inactive). Then `O=C(CCC(=O)N1CCCC1)Nc1ccc([N+](=O)[O-])cc1`, with 101% (inactive); and `O=C(O)CCc1nc2cc(Cl)ccc2n(Cc2ccccc2)c1=O`, with 98% (inactive); and `Cc1ccc(CNC(=O)CCNS(=O)(=O)c2ccc(Br)s2)cc1`, with 99% (inactive). For the compound `COc1ccc(S(=O)(=O)N(C)C)cc1NC(=O)CSc1ncccn1`, the GTP binding activity is 97% (inactive). Then `O=C1NC2(CCCCCC2)C(=O)N1CCS(=O)(=O)Oc1ccccc1`, with 96% (inactive); and `CCCSc1nc2[nH]ncc2c(=O)[nH]1`, with 99% (inactive); and `Cc1c(Br)ccc(NC(=O)COc2ccccc2C(N)=O)c1C`, with 102% (inactive). Then `CCOc1ccc(C(C)=O)cc1CSc1nnc(-c2ccncc2)n1CCOC`, with 99% (inactive); and `Fc1ccccc1Cc1ccc(Cl)nn1`, with 96% (inactive); and `Cc1ccnc(NS(=O)(=O)c2ccc(NC(=O)c3ccc(S(=O)(=O)N(C)C)cc3)cc2)n1`, with 98% (inactive). Under `CCOc1ccc(N2C(=O)CN(c3cccc4ccccc34)C2=S)cc1` stands 99% (inactive). In the case of `COc1ccc(CN2CCC(c3nc4ccc(Cl)cc4[nH]3)CC2)cc1`, the GTP binding activity is 96% (inactive). Then `COc1cc(CN(C)Cc2nc3cc(C(F)(F)F)ccc3c(=O)[nH]2)ccc1OC(F)F`, with 94% (inactive); and `CCOc1ccccc1Nc1ccc(C(=O)O)cc1[N+](=O)[O-]`, with 99% (inactive). Then `Cc1ccc(N(C(=O)c2ccc(S(=O)(=O)N(C)C)cc2)C2C=CS(=O)(=O)C2)cc1` (configuration not stated), with 99% (inactive).

With `CCN(CC(=O)NC(=O)NCc1ccccc1)Cc1nc2ccccc2c(=O)[nH]1`, the GTP binding activity was 101% (inactive). On to `Cc1cc(C)n(-c2nc(C(F)(F)F)nc3ccccc23)n1`, for which the GTP binding activity is 96% (inactive). Under `Cc1ccc(NC(=O)Nc2cccc(C(F)(F)F)c2)nc1` stands 103% (inactive); under `CC1(C)CC(=O)c2ccc(O)cc2O1`, 97% (inactive).

Consider `Clc1ccc(CN2CCN(/N=C/c3cccnc3)CC2)cc1`, for which the GTP binding activity is 101% (inactive). Under `CCOc1ccccc1N1CCN(C(=O)COc2ccc3c(C)cc(=O)oc3c2)CC1` stands 98% (inactive); under `Cc1ccc(SC(CC(=O)c2ccc(C(C)(C)C)cc2)C(=O)O)cc1` (configuration not stated), 78% (active); under `CCCn1c(N)c(C(=O)CSc2nc3ccccc3c(=O)n2-c2ccc(OC)cc2)c(=O)[nH]c1=O`, 92% (inactive).
